The text below walks through data of PubChem BioAssay (NCI).

Assay [1] is described as follows: NCI Yeast Anticancer Drug Screen. Data for the rad50 strain (AID 155).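 Further: 0% = growth of vehicle-only cultures of the same strain.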 As to conditions: S. cerevisiae rad50 strain growth inhibition; at 50.0 µM; hits give high values. In short, it runs like this:
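Vehicle-treated cultures provide the reference for the growth inhibition reported for compound-exposed, repair-deficient yeast.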

Assay [2] in a line: NCI Yeast Anticancer Drug Screen. Data for the mec2-1 strain (AID 157). Conditions: S. cerevisiae mec2-1 strain, at 50.0 µM, hits give high values. In short, it runs like this:
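Each compound was tested on mec2-1 yeast, a strain altered in DNA damage repair or cell cycle control. Growth inhibition is reported relative to vehicle.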

The nature of assay [3]: NCI Yeast Anticancer Drug Screen. Data for the sgs1 mgt1 strain (AID 161).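 Further: 0% = growth of cultures given vehicle only.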 As to conditions: S. cerevisiae sgs1 mgt1 strain, at 50.0 µM, hits give high values. In short, it runs like this: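 Mutant yeast exposed to compound; growth scored against vehicle-only wells.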
Assay [4] in a line: NCI Yeast Anticancer Drug Screen. Data for the cln2 rad14 strain (AID 165).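 Further: 0% = growth equal to vehicle treated cultures.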 As to conditions: S. cerevisiae cln2 rad14 strain, at 50.0 µM, hits give high values. An outline of the steps: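 Test compounds were added to cln2 rad14 yeast cultures; inhibition of growth was then determined by comparison with vehicle treatment.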
A short description of assay [5]: NCI Yeast Anticancer Drug Screen. Data for the bub3 strain (AID 167). Conditions: S. cerevisiae bub3 mutant strain, at 50.0 µM, hits give high values. In short, it runs like this:
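Mutant yeast screening strain plus compound; vehicle-treated cultures serve as the 0% inhibition reference.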

Assay [6] is described as follows: NCI Yeast Anticancer Drug Screen. Data for the mlh1 rad18 strain (AID 175). Conditions: S. cerevisiae mlh1 rad18 strain growth inhibition; at 50.0 µM; hits give high values. An outline of the steps:
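Inhibition values reflect reduced growth of mutant yeast versus vehicle-treated controls following compound exposure; the mutations affect DNA damage repair.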

The panel holds about 79,000 compounds, 15% with a hit somewhere; the sample as a whole holds those more often. A number with no mark means an inactive call. The source made the active and inactive calls. No stated cut-off is given here; in the data, active means growth inhibition above about 70%; inactive means the rest. Where a SMILES comes first, the peptide text is derived from it. [ ]: non-standard residue; d: D form. The star is where a group is joined. ξ: configuration not given here. Cbz = O=C(OCc1ccccc1)*; ξNva = CCCC(N)C(=O)O

Regarding `CCCC(NC(=O)CNC(=O)OCc1ccccc1)C(=O)O` (stereo not drawn) (Cbz-Gly-[ξNva]-OH), the growth inhibition was 31.6% in assay [1]; 7% in assay [2]; 2.35% in assay [3]; 19.9% in assay [4]; 5.45% in assay [5]; 3.95% in assay [6].
As for `C/C(CC(O)(C(F)(F)F)C(F)(F)F)=N\N`, the growth inhibition in assay [1] was -31.9%; in assay [2], -49.8%; in assay [3], -20.4%; in assay [4], -7.6%; in assay [5] it was -4.5%; in assay [6] it was -23.4%.
On to `CCCC(=O)OCCOc1ccccc1`, for which the growth inhibition is 18.1% in assay [1]; 2.3% in assay [2]; 11% in assay [3]; 7.2% in assay [4]; 0.8% in assay [5]; 2.5% in assay [6].
With `Nc1cnccc1NCC(O)c1ccccc1` (centres undefined), the growth inhibition was 9.95% in assay [1]; -5.9% in assay [2]; -6.65% in assay [3]; -15.6% in assay [4]; -1.5% in assay [5]; -8.6% in assay [6].
For `O=C(NCCCl)NCC1CCCCO1` (centres undefined), the growth inhibition in assay [1] is -2.8%; in assay [2], 7%; in assay [3], 0.2%; in assay [4], -76.3%; in assay [5], -3.9%; in assay [6], -12%.
For the compound `CCOC(=O)Nc1ccc(F)cc1F`, the growth inhibition in assay [1] was -62.1%; in assay [2], -10.6%; in assay [3], -2.75%; in assay [4], -10.5%; in assay [5], 8.65%; in assay [6], 14.4%.
For the compound `C(=N/Nc1ccccn1)/NN/C=N/Nc1ccccn1`, the growth inhibition in assay [1] was -7.6%; in assay [2] it was 6.25%; in assay [3], -3.8%; in assay [4], 7.1%; in assay [5], -2.45%; in assay [6], -4.9%.
In the case of `O=C1OC(c2cccc([N+](=O)[O-])c2)=N/C1=C\c1ccccc1`, the growth inhibition in assay [1] is 17.2%; in assay [2], 12.1%; in assay [3], 14.6%; in assay [4] it was 18.4%; in assay [5] it was 15.3%; in assay [6], 24.6%.
`CCN(CC)Cc1cc(Oc2ccc(O)c(CN(CC)CC)c2)ccc1O`: the growth inhibition in assay [1] was 11.1%; in assay [2], 8.5%; in assay [3] it was 3.65%; in assay [4] it was -22.7%; in assay [5] it was 11.6%; in assay [6], -4.4%.
As to `O=C1N2Cc3c4ccc5c3CN3C(=O)N6Cc7c(ccc(c7CN1C6(c1ccccc1)C23c1ccccc1)OCCOCCNCCOCCO4)OCCOCCNCCOCCO5` (centres undefined), the growth inhibition is -31.1% in assay [1]; -26.2% in assay [2]; -34.2% in assay [3]; 3.4% in assay [4]; -16.2% in assay [5]; -30.1% in assay [6].
For the compound `CCCCCCCC/C=C\CCCCCCCC(=O)NCCN(CC)CC`, the growth inhibition in assay [1] is 98.7% (active); in assay [2], 99.3% (active); in assay [3], 99.3% (active); in assay [4], 96.8% (active); in assay [5], 98.7% (active); in assay [6], 98.8% (active).
Consider `CC1CCC(OC(=O)CC#N)CC1` (centres undefined), for which the growth inhibition in assay [1] was -2.15%; in assay [2], -7.2%; in assay [3] it was -2.3%; in assay [4], 3.45%; in assay [5], 2.35%; in assay [6], -6.15%.
In the case of `O=C1C2C3CCC(C3)C2C(=O)N1CCO` (centres undefined), the growth inhibition is 3.35% in assay [1]; 6% in assay [2]; 7.15% in assay [3]; 4.85% in assay [4]; 17.9% in assay [5]; -2.45% in assay [6].
With `O=[N+]([O-])c1cc(Cl)ccc1Sc1ccccc1`, the growth inhibition in assay [1] is 39.6%; in assay [2], 8.25%; in assay [3], 34.3%; in assay [4] it was 21.9%; in assay [5] it was 24.7%; in assay [6] it was 27.3%.
Take `Cc1cc(Nc2ccc(S(=O)(=O)O)c3cc(S(=O)(=O)O)cc(S(=O)(=O)O)c23)c2ccccc2n1`: the growth inhibition was -14.1% in assay [1]; 4.3% in assay [2]; 3.2% in assay [3]; -10.9% in assay [4]; 6% in assay [5]; 8.7% in assay [6].
Turning to `CC(=O)Nc1ccc(C(=O)NN2C(=O)C(Cl)C2c2ccccc2O)cc1` (centres undefined), the growth inhibition in assay [1] was -24.8%; in assay [2], -16.3%; in assay [3] it was -45.9%; in assay [4], 0.15%; in assay [5], -38.1%; in assay [6], -32.9%.
With `CC(C)c1ccc(/C=N\NC(=O)NNC(=O)c2ccccc2)cc1`, the growth inhibition was -3.05% in assay [1]; -4.25% in assay [2]; 11.6% in assay [3]; -95.8% in assay [4]; -2.85% in assay [5]; -8.25% in assay [6].
As to `CN1CC(O)CN(C)C1=S`, the growth inhibition in assay [1] was -9.05%; in assay [2] it was -8.2%; in assay [3], 1.6%; in assay [4], -34.6%; in assay [5], -7.9%; in assay [6] it was -5%.
`Cn1c(=O)c2c(nc(CCC(N)=O)n2C)n(C)c1=O`: the growth inhibition in assay [1] was -1.35%; in assay [2], -20.9%; in assay [3], 8.25%; in assay [4], -14.8%; in assay [5], 11.8%; in assay [6], 12.7%.
As for `CN(C)c1ncnc2c1ncn2C1OC(CO)C(O)C1O` (centres undefined), the growth inhibition in assay [1] was 14.2%; in assay [2] it was 20%; in assay [3], 4%; in assay [4], -34.4%; in assay [5] it was 18.1%; in assay [6] it was 24.5%.
For the compound `O=C(Cc1nc2sc3c(c2c(=O)[nH]1)CCCC3)Nc1ccccc1`, the growth inhibition in assay [1] is -3.1%; in assay [2] it was -12.3%; in assay [3] it was 0.05%; in assay [4], 5.9%; in assay [5], -4%; in assay [6], -17.6%.
On to `C(#CCOc1ccc2c(c1)OCO2)COc1ccc2c(c1)OCO2`, for which the growth inhibition is 29% in assay [1]; 0.8% in assay [2]; -18.8% in assay [3]; -9.05% in assay [4]; -8.8% in assay [5]; 8.3% in assay [6].
`CC1=CC(C)(C)N=C2SC(c3ccc(N)cc3)=NN12`: the growth inhibition in assay [1] is 25%; in assay [2], 1.7%; in assay [3], 3.55%; in assay [4], 5.9%; in assay [5], 18.5%; in assay [6], 28.4%.
As for `Nc1nc(-c2ccccc2)nc2nc3[nH]c(=O)[nH]c(=O)c3nc12`, the growth inhibition in assay [1] was -12.3%; in assay [2], 5.25%; in assay [3], 22.8%; in assay [4], 0.95%; in assay [5] it was 19.1%; in assay [6] it was 2.95%.
Regarding `Oc1cccc(O)c1`, the growth inhibition in assay [1] is 0.8%; in assay [2], -1%; in assay [3], -1.1%; in assay [4] it was -12.2%; in assay [5], 1.75%; in assay [6], 33.1%.
On to `COc1cc(C(=O)C/C(CCC(=O)Nc2ccccc2[N+](=O)[O-])=N\NC(=O)CC#N)ccc1O`, for which the growth inhibition in assay [1] was -25.9%; in assay [2], -20.8%; in assay [3], -36.7%; in assay [4], -11.4%; in assay [5], -11.6%; in assay [6] it was -31.4%.
Turning to `O=C(/C=N\O)c1ccncc1`, the growth inhibition in assay [1] is -13.8%; in assay [2], -16.9%; in assay [3], -30.8%; in assay [4], -16.1%; in assay [5], -8.65%; in assay [6], -35.7%.
Regarding `NC1C2C3C=CC(C3)C12` (centres undefined), the growth inhibition in assay [1] is 12.5%; in assay [2] it was -3.85%; in assay [3], -5.75%; in assay [4], -28.9%; in assay [5], -5.2%; in assay [6] it was 8.95%.
In the case of `CCCCNc1nc(SC)nc2nc[nH]c12`, the growth inhibition in assay [1] was -9.35%; in assay [2], -9.65%; in assay [3], -41.1%; in assay [4], -21.2%; in assay [5] it was -26.4%; in assay [6], -3.9%.
As to `Cc1cc(C(C)C)c(C)cc1C(C)C`, the growth inhibition is -18.9% in assay [1]; -4.25% in assay [2]; -14.4% in assay [3]; -7% in assay [4]; -6.2% in assay [5]; -4.15% in assay [6].
Turning to `CN1CN(c2ccccc2)C2(CCN(c3nc4ccccc4s3)CC2)C1=O`, the growth inhibition in assay [1] was -29.7%; in assay [2] it was -6.1%; in assay [3] it was -22.8%; in assay [4], -18.4%; in assay [5], 3.2%; in assay [6] it was -17.1%.
For `CCCCCCCCCCCCOc1cccc(OCCCCCCCCCCCC)c1`, the growth inhibition is 29.4% in assay [1]; -4.75% in assay [2]; 21.8% in assay [3]; -41.1% in assay [4]; -1.9% in assay [5]; -19.1% in assay [6].
In the case of `CN(C)c1ccc(-c2c(C#N)c(N)[nH]c(=S)c2C#N)cc1`, the growth inhibition in assay [1] is 9.9%; in assay [2], -2.35%; in assay [3] it was 4.7%; in assay [4], 6.35%; in assay [5], 16.9%; in assay [6], 3.45%.
As for `CC1=CC[P+](Cc2ccccc2)(c2ccccc2)C1` (centres undefined), the growth inhibition in assay [1] was -25.4%; in assay [2], 14.7%; in assay [3], 22.2%; in assay [4], 4.35%; in assay [5], 8.2%; in assay [6], 8.8%.
As to `CCCN(CCC)S(=O)(=O)c1ccc(NC(=O)OC2CCCCC2)cc1`, the growth inhibition in assay [1] was 37.1%; in assay [2], 2.25%; in assay [3], 23.6%; in assay [4], 13.1%; in assay [5], -4.7%; in assay [6], 17.9%.
As for `CC(=O)c1sc2c(c1OC(=O)c1ccc(Cl)cc1)c(=O)n(-c1ccccc1)c(=S)n2-c1ccccc1`, the growth inhibition in assay [1] is 9.55%; in assay [2] it was -8.9%; in assay [3], -11.2%; in assay [4], 7.95%; in assay [5], 11.9%; in assay [6], 9.05%.
Regarding `CSc1nnc(SCc2nn3c(=O)cc(C)nc3s2)s1`, the growth inhibition in assay [1] was -7.9%; in assay [2], -0.85%; in assay [3], 0.4%; in assay [4], 10%; in assay [5] it was 5.55%; in assay [6], 10.6%.
As to `NC(=O)C(Cl)=C(Cl)Cl`, the growth inhibition in assay [1] is 2.85%; in assay [2], 10.4%; in assay [3] it was -2%; in assay [4] it was -4.75%; in assay [5], -4.8%; in assay [6], 1.65%.
Turning to `CN(C)CC(=O)c1c[nH]c(=O)[nH]c1=O`, the growth inhibition is 11.3% in assay [1]; -49.1% in assay [2]; -13.4% in assay [3]; -63.2% in assay [4]; -1.65% in assay [5]; -8.55% in assay [6].
